Data reported in PubChem BioAssay AID493098 (Sanford-Burnham Center for Chemical Genomics, 2011).
Out of some 340,000 compounds screened, about 1,700 (0.5%) were called active. Shown is part of a subset that was picked to be rich in actives. Unmarked numbers belong to inactive results.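 Rule for the calls: active = compounds whose inhibition of the agonist-driven luminescence signal at 20 µM reaches about 50% (limit read from the data); inactive = the rest.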

What follows are compounds tested against C-C chemokine receptor type 6 (Homo sapiens) (UniProt P51684) (assay: CCR6 receptor antagonists, primary screen, cell-based, CHO-K1, luminescence, beta-arrestin, uHTS (AID 493098;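 note: cells stimulated with CCL20 at 14 nM final; plate controls were DMSO with CCL20 for no effect and DMSO without agonist for full effect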)). Details: CHO-K1 CCR6 PathHunter beta-arrestin, CCL20-stimulated, at 20 µM, active compounds read high.
Chain of C-C chemokine receptor type 6 (Homo sapiens) (P51684 whole entry, looked up): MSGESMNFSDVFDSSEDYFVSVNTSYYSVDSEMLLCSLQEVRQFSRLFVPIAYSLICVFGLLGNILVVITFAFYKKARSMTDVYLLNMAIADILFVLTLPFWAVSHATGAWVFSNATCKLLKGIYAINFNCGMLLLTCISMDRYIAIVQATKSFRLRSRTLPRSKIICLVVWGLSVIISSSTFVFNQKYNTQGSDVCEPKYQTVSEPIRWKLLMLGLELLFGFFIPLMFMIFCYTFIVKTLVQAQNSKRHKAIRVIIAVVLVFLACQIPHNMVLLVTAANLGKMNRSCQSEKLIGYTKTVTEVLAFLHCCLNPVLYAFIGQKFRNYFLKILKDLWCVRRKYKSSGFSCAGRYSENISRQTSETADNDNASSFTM

Structure (SMILES) | inhibition
CN(C)/C=N/c1cc(=O)n(C)c(=O)n1CC1CC1 | -0.5%
COc1ccc(OC)c(-c2csc(NC(=O)C3=NNC(=O)CC3)n2)c1 | -1%
CN(C)CCn1c2c(c(SCC(=O)NCc3ccccc3)nc1=O)CCC2 | 8.36%
Cc1ccc(C(=O)CNc2ccc(F)cc2)cc1 | 90.9% (active)
CC(C)N(Cc1ccccc1)C(=S)Nc1ccc(OC(F)F)cc1 | 18.4%
Cc1ccc2cccc(O)c2[n+]1[O-] | 54.9% (active)
CCn1c(=O)c2ccccc2n(CC(=O)N2CCCc3ccccc32)c1=O | 9.45%
COc1ccc(F)cc1C(=O)COC(=O)c1n[nH]c(=O)c2ccccc12 | 24.8%
NS(=O)(=O)c1ccc(CCNS(=O)(=O)c2cccc3cccnc23)cc1 | 12.6%
Cc1ccc2c(c1)C1C[N+](C)(CC(=O)c3ccccc3)CCC1N2C(=O)c1ccccc1Cl (centres undefined) | 7.95%
O=S(=O)(Nc1ncccn1)c1ccc(NS(=O)(=O)c2cccc(Cl)c2Cl)cc1 | 9.31%
COc1ccc(NC(=O)COC(=O)c2ccc(NS(=O)(=O)/C=C/c3ccccc3)cc2)cc1 | 21.3%
CC(C)(C)CN1CCNC(=O)C1CC(=O)NC1Cc2ccccc2C1 (centres undefined) | -8.22%
Cc1ccc2c(C)c(C(=O)N3CCC(N4CCC(C(=O)NC5CC5)CC4)CC3)oc2c1 | 1.71%
Cc1nc(C)c(-c2nnc(-c3cccc(S(=O)(=O)N(C)C)c3)o2)cc1C(=O)NN | 8.51%
CC(=NNC(=S)N1CCCCCC1)c1ccccn1 | 21.3%
COc1cc(OC)cc(-c2cc3nc(C4CCN(C(=O)OC(C)(C)C)CC4)cc(=O)n3[nH]2)c1 | -12.3%
Cc1cccc(C)c1N1CCN(S(=O)(=O)N2CCCCC2)CC1 | 18.8%
O=C(CO/N=C/c1ccc(OC(F)F)cc1)NCc1ccc(F)cc1 | 16.1%
COC(=O)c1ccc(NCC(=O)c2ccccc2)cc1 | 72.6% (active)

Structure (SMILES) | inhibition
O=S(=O)(Nc1cc(Cl)ccc1N1CCOCC1)c1ccccc1Cl | 17.2%
CCCn1c(C2CCCN2c2nc(-c3ccc(OC)cc3)cs2)nc2ccccc21 (centres undefined) | 22.3%
O=C(CSc1cccc2cccnc12)N/N=C/c1cccnc1 | 61.7% (active)
O=c1ccc2c(-c3ccccc3S(=O)(=O)O)c3ccc(O)c(O)c3oc-2c1O | 64.6% (active)
Cc1ccc(S(=O)(=O)NCc2ccc(C(=O)NC3CCC(C)CC3)cc2)cc1 (centres undefined) | 19.3%
COC(=O)c1ccc(NC(=S)NN2CCOCC2)cc1 | 1.46%
CN(C)S(=O)(=O)Oc1ccccc1C(=O)Nc1ccccc1Cl | 8.47%
COc1ccc(Nc2cc(=O)n(-c3ccccc3)c3c2c(=O)n(C)c(=O)n3C)cc1 | 2.01%
CN(CCc1ccccn1)C(=O)c1ccc(OC2CCN(CCc3ccccc3)CC2)cc1 | 13.6%
Cc1cc2oc(=O)cc(CN(C)Cc3ccc(OC(F)F)cc3)c2cc1Cl | 21.5%
Nc1ccccc1SC(C[N+](=O)[O-])c1ccccc1 (centres undefined) | 62.7% (active)
COc1ccc(NC(=O)CCCC(=O)c2ccccc2)cc1 | -6.21%
NC(=O)C1(Nc2ccc([N+](=O)[O-])cc2)CCCC1 | 4.74%
CCCC(C(=O)OCCN(CC)CC)(c1ccccc1)c1ccccc1 | 11.6%
CCN1CCN(C(=O)CSc2ccc(C)cc2)CC1 | 6.4%
COc1ccc(CCOC(=O)CNC(=O)c2ccc(Cl)cc2Cl)cc1 | 27.9%
COc1ccc(-c2csc(Cc3nc(O)cs3)n2)cc1 | 68.3% (active)
CC(=O)N(C1=C(Cl)C(=O)c2ccccc2C1=O)c1ccc(C(=O)O)cc1 | 11.9%
Cc1cc(C)cc(OCC(=O)NNC(=O)CCN2C(=O)c3ccccc3C2=O)c1 | 10.7%
COC(=O)C1=C(C)N(C)C(C)=C(C(=O)OC)C1c1cccc(Br)c1 | 36.4%

Structure (SMILES) | inhibition
CC(=O)c1sc(N/N=C\c2ccc(C)cc2)nc1C | 20.1%
CCOc1ccc2[nH]c3nc(SCC(=O)NC4CCCC4)nnc3c2c1 | 15.4%
N#Cc1cccc(OC(=O)c2ccc3c(=O)n4c(nc3c2)CCC4)c1 | 9.54%
O=C(CN1CCN(C(=S)NC2CCCC2)CC1)Nc1ccc(Oc2ccccc2)cc1 | 10.7%
Cc1ccc(-n2c(O)c(C=Nc3ccc(S(=O)(=O)Nc4ncccn4)cc3)c3ccccc3c2=O)cc1C | 13.7%
COC(=O)/C=C\C(=O)Nc1cccc([N+](=O)[O-])c1 | 106% (active)
CC1(C)C=Cc2c(ccc3c2OC[C@@H](c2ccc(O)cc2O)C3)O1 | -20.6%
O=[N+]([O-])c1ccc(N2CCOCC2)cc1 | 7.93%
CC(=O)c1sc(N/N=C/c2ccc(C(C)C)cc2)nc1C | -0.42%
COc1ccc(NC(=O)CC(NC(C)c2ccccc2)C(=O)O)cc1 (centres undefined) | 0.17%
Cc1nc2nc(SCC(=O)Nc3cccc(F)c3)[nH]c2cc1Br | -8.14%
CCOc1ccc(-n2c(O)c(/C=N/Nc3nc(C)cc(C)n3)c3ccccc3c2=O)cc1 | 52.4% (active)
S=C(NCCc1ccccc1)NCC1CCCO1 (centres undefined) | 8.39%
COc1cccc2sc(Nc3nc(C)c(C(C)=O)s3)nc12 | 52.1% (active)
Cc1ccc(-n2ncc3c(Nc4cccc(C(=O)O)c4)ncnc32)cc1 | 9.65%
O=C(NC1CC1)C(Cc1ccccc1)NS(=O)(=O)c1ccccc1F (centres undefined) | 6.69%
O=[N+]([O-])c1cc(Cl)cc(/C=N/NC(=S)Nc2cc(S(=O)(=O)N3CCOCC3)ccc2Cl)c1O | 63.1% (active)
Cc1cc(NC(=O)CCC(=O)N(Cc2ccccc2)C(C(=O)NC2CCCC2)c2ccc(C)o2)no1 (centres undefined) | 7.11%
CN(C)/C=C(/C(=O)c1ccc(Cl)c(Cl)c1)c1nnnn1-c1ccccc1 | 3.92%
